Bioassay records: PubChem BioAssay, several laboratories
This is a sample that favours compounds with a hit; in the whole collection about 1.1% have one here.
CatS inh: inhibitors of human cathepsin S; hit rate 0.06% among 62,000; AID 501; P25774; inhibition, %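 (tested at 5 µM per compound within 10-compound mixtures)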; recombinant cathepsin S, AMC dipeptide fluorescence, pooled mixtures; in the data active = inhibition above about 32%, passing the limit was not always enough; inconclusive = no clear call, values can overlap the other calls;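 also: 0% = enzyme without compound and 100% = blank without enzyme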
Target sequence (P25774 115-331 limits assumed): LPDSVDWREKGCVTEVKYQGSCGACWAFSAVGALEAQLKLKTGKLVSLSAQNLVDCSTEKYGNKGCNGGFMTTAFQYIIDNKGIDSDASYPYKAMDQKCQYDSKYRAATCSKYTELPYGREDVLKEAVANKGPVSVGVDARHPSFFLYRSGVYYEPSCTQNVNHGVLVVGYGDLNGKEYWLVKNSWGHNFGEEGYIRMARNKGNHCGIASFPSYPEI
CatL inh: inhibitors of human cathepsin L. P07711. purified cathepsin L, fluorogenic substrate, fluorescence. inhibition, %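 (tested at 10 µM)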. hit rate 0.17% among 58,000. AID 460; in the data active = inhibition above about 45%;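 also: 0% = enzyme with no compound and 100% = no enzyme blank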
Target sequence (P07711 114-288 limits assumed): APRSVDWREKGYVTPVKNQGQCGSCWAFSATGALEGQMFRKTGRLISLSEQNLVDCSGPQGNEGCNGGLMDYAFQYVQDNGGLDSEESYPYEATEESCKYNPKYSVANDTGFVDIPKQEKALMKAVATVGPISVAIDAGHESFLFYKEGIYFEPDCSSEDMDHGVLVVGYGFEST
Target sequence (P07711 292-333 limits assumed): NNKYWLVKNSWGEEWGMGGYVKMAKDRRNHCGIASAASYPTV
CatB inh: blocks human cathepsin B protease activity; P07858; inhibition, %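 (tested at 10 µM)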; AID 453; hit rate 0.1% among 63,000; purified cathepsin B, fluorogenic substrate, fluorescence; in the data active = inhibition above about 21%;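 also: 0% = enzyme with no compound and 100% = no enzyme blank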
SKBR3 24h inh: SK-BR-3 proliferation inhibitors | SK-BR-3 viability, CellTiter-Glo ATP luminescence, 24 h; active compounds read low | viability, % at 10 µM | hit rate 0.47% among 41,000 | AID 847;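 active = viability at or below the median of all test compounds minus 3 SD, in both replicates if run twice, cut at about 45% in these data; inconclusive = duplicate replicates that disagree with each other; inactive = viability above that cutoff in every replicate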;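 also: 100% = median untreated cell wells and 0% = median positive control drug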
CatB mix inh: human cathepsin B inhibition by mixtures | P07858 | Purified cathepsin B, AMC dipeptide fluorescence, compound mixtures | inhibition, %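 (ten-compound pools at 5 µM per compound and 50 µM total)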 | hit rate 0.06% among 62,000 | AID 488; in the data active = inhibition above about 22%, passing the limit was not always enough; inconclusive = no clear call, values can overlap the other calls;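 also: 0% = enzyme without compound and 100% = no enzyme blank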
Her2 expr inh: lowers expression of human Her2 kinase. SKBR-3 HER2 protein level, AlphaScreen, 18-24 h; active compounds read low. HER2 level % of control, % at 10 µM. P04626. hit rate 0.69% among 65,000;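 active = HER2 level under 5% of the carrier-only control; inconclusive = no clear call, values can overlap the other calls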;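 also: 100% = DMSO carrier and 0% = 500 nM PU-H71 HSP90 inhibitor; lower value means stronger loss of Her2 protein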
* marks the source's active call; other numbers are inactive results; ? = inconclusive; / = no result shown.

SMILES	CatS inh	CatL inh	CatB inh	SKBR3 24h inh	CatB mix inh	Her2 expr inh
COCCNc1nc(C(C)(C)C)nc2c1nnn2Cc1ccccc1Cl	-6	-1	1	83	2	-25*
O=C(C1CCCN(S(=O)(=O)c2ccc(F)cc2)C1)N(Cc1cccs1)C1CC1 (stereo not drawn)	-2	-2	7	76	-1	56
C=CCn1c(COc2ccc(CC)cc2)nnc1SC/C(O)=C(\C#N)c1nc2ccccc2[nH]1	-5	5	1	29*	-3	70
CN(C)c1nc(N)nc(CSc2nc3cc(Cl)ccc3o2)n1	-1	-4	4	88	4	/
Nc1cc(OC(=O)c2ccco2)nn1S(=O)(=O)c1ccc(F)cc1	-3	8	61*	/	60*	96
CCOP(=O)(c1ccc(N(C)C)cc1)C(O)c1c(Cl)cccc1Cl (stereo not drawn)	-2	3	3	75	7	-16*
Cc1ccccc1C(=O)Nc1cccc(NC(=O)Cn2cnc3c(=O)n(C)c(=O)n(C)c32)c1	-4	4	2	88	-7	100
O=C(CN1CCN(c2ncccn2)CC1)NCCC1=CCCCC1	-4	-4	3	80	3	121
CC1CN=C(N(C(=O)Nc2ccccc2)c2ccc(S(=O)(=O)N3CCOCC3)cc2)S1 (stereo not drawn)	-6	6	0	/	3	1.3*
CC1CCN(Cc2ccc(NC(=O)C3CCN(c4nnc(-n5cccc5)s4)CC3)cc2)CC1	/	67*	13	/	6	84
Cc1cc(NS(=O)(=O)c2cccs2)no1	-10	-10	-4	99	4	-30*
O=C(c1n[nH]c(=O)c2ccccc12)N1CCN(c2ccccc2)CC1	4	8	3	75	-4	-20*
COc1ccc(Nc2ccc3c(c2)=NC2(CCCCC2)[N+]=3[O-])cc1	7	1	7	3.2*	9	-56*
O=C(O)CCc1nn2cc(-c3ccccc3)nc2[nH]c1=O	/	-49	-2	88	/	-19*
CCOc1cc(C(=O)N2CCN(c3ccc(C(C)=O)cc3)CC2)cc(OCC)c1OCC	9	16	1	101	9	98
O=C(Nc1ccccc1)C1CC2CCCC(C1)C2=O (stereo not drawn)	3	10	5	/	0	115
COCCN(CCOC)S(=O)(=O)c1ccc(C(=O)Nc2nc(C)c(C(C)=O)s2)cc1	-7	-1	-1	96	6	107
CCN(CC(=O)NC1CCCCCC1)S(=O)(=O)c1ccccc1	9	12	1	94	6	-28*
CC1=CC(C)(C)Nc2ccc(OC(=O)c3ccco3)cc21	4	13	2	14*	7	-20*
Cc1ccc(Cl)cc1N1CCN(C(=O)C2CCN(c3nnc(-n4cccc4)s3)CC2)CC1	-8	4	4	/	5	90
O=C1SC(SCc2ccccc2)=N/C1=C\c1ccco1	4	1	3	95	3	75
CCc1c(C)nc(N)n2c(SCC(=O)N3CCN(c4ccccc4F)CC3)nnc12	-1	-2	-4	94	-1	86
Cc1onc(-c2ccccc2Cl)c1C(=O)NCCn1c(C)cc2ccccc21	-16	-4	12	/	0	81
Cc1nc(N2CCN(S(=O)(=O)c3cccc4nonc34)CC2)c2c3c(sc2n1)CCCC3	0	-5	6	100	2	117
CCOC(=O)Cn1c(=O)oc2cc(S(=O)(=O)N3CCc4ccccc43)ccc21	5	5	5	/	5	21
SMILES	CatS inh	CatL inh	CatB inh	SKBR3 24h inh	CatB mix inh	Her2 expr inh
CCCSC1=N/C(=C\C=C\c2ccco2)C(=O)S1	-6	-17	-2	/	5	-3.4*
Cc1nnc2ccc(N3CCN(c4cccc(C(F)(F)F)c4)CC3)nn12	0	15	-2	/	8	72
CN(C)CC(C(=O)c1ccccc1)c1ccccc1 (stereo not drawn)	-6	-5	3	6.4*	7	-55*
COc1ccc(-n2nnc3c(SCC(=O)Nc4ccc5c(c4)OCCO5)ncnc32)cc1	2	4	0	/	5	-7.2*
CCOCCCNC(=O)C(NC(=O)CC1NC(=O)NC1=O)c1ccc(Cl)cc1 (stereo not drawn)	-4	10	3	44*	4	98
COc1ccccc1-c1cc(C(F)(F)F)nc(N2CCN(c3ccccc3)CC2)n1	-9	105*	5	85	0	100
CNC(=O)c1ccccc1NC(=O)c1cccc(S(=O)(=O)N2CCC(C)CC2)c1	21	29	6	43*	1	157
COc1ccc(CCNC(=O)C2CCN(S(=O)(=O)c3cc(OC)ccc3OC)CC2)cc1	20	46*	2	80	9	87
Cc1ccc(N(CC(=O)NC2CC3CCC2C3)S(C)(=O)=O)cc1C (stereo not drawn)	-3	-10	0	90	4	-28*
COc1cc2c(=O)n(Cc3ccco3)c(=O)n(CC(=O)c3cccc(Br)c3)c2cc1OC	-10	-5	0	42*	-3	34
COC(=O)c1cccc(CSc2nnc(-c3ccco3)n2-c2ccccc2)c1	8	4	6	35*	4	109
Cc1cc(C)c(NC(=O)C2CSCCS2)c(C)c1 (stereo not drawn)	1	2	2	/	-9	91
O=C(CNS(=O)(=O)c1cccs1)N1CCc2ccccc2C1	-5	-10	-4	95	-3	87
Nc1c(S(=O)(=O)c2ccccc2)c2nc3ccccc3nc2n1/N=C/c1cccc(O)c1	15	-17	3	94	2	-28*
CCOc1ccc(CCNC(=O)c2cc3sccc3n2C)cc1OCC	7	/	-1	/	2	114
CCOc1ccccc1OCc1nn2c(COc3ccccc3)nnc2s1	-12	-11	0	84	-7	52
CCOC(=O)CSc1nc(N2CCOCC2)c2c(c1C#N)CC(C)(C)N(C)C2	/	16	1	97	/	87
CC1CCc2sc3ncnc(N4CCOCC4)c3c2C1 (stereo not drawn)	6	-4	-4	71	2	153
COC(=O)c1ccc(CSc2nc3scc(-c4cccs4)c3c(=O)[nH]2)o1	18	-8	4	/	5	97
Cn1c(=O)c2c(nc(SCC(=O)Nc3ccc(N4CCOCC4)c(Cl)c3)n2C)n(C)c1=O	13	13	1	109	6	95
COc1ccc(OC)c(C2C(C#N)=C(N)Oc3cc(C)n(Cc4ccccn4)c(=O)c32)c1 (stereo not drawn)	/	63*	2	107	/	92
Cc1nc(SCC(=O)Nc2c(C)n(C)n(-c3ccccc3)c2=O)n[nH]1	-5	-4	2	93	2	112
c1ccc(-n2c(-c3ccncc3)nnc2N2CCOCC2)cc1	3	7	-5	/	2	-3.3*
Cc1ccccc1CS(=O)(=O)c1nnc([C@H](CC(C)C)NC(=O)OC(C)(C)C)o1	-3	15	7	85	9	-14*
COc1ccc(C(=O)c2c[nH]c3ccccc23)cc1	12	-1	-2	100	3	77
